According to ChEMBL document CHEMBL1961873, “Compounds: GSK PKIS; Assays: Nanosyn kinase panel” (2012):

How the values were obtained:
[1] = biological target: Ribosomal protein S6 kinase alpha-6 (Homo sapiens) (UniProt Q9UK32); conditions: at 1 µM;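 also: each value is a mean inhibition of RSK4 from a GSK PKIS panel screen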
[2] = biological target: T1, Serine/threonine-protein kinase Sgk1 (Homo sapiens) (UniProt O00141); conditions: at 0.1 µM
T1 sequence (whole entry): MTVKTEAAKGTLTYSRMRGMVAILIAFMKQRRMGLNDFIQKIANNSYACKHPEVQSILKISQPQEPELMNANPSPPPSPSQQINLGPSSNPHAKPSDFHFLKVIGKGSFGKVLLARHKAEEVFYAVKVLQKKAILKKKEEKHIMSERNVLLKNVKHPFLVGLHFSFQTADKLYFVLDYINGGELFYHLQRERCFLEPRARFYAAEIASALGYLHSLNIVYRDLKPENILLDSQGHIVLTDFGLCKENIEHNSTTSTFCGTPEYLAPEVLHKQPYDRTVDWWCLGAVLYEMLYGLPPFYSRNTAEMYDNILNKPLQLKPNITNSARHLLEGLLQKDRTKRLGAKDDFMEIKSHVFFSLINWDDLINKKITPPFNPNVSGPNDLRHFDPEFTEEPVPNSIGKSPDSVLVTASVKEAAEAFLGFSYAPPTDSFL

[3] = biological target: T1, Serine/threonine-protein kinase Sgk1 (Homo sapiens); conditions: at 1 µM
[4] = biological target: T2, Serine/threonine-protein kinase Sgk2 (Homo sapiens) (UniProt Q9HBY8); conditions: at 0.1 µM
T2 sequence (whole entry): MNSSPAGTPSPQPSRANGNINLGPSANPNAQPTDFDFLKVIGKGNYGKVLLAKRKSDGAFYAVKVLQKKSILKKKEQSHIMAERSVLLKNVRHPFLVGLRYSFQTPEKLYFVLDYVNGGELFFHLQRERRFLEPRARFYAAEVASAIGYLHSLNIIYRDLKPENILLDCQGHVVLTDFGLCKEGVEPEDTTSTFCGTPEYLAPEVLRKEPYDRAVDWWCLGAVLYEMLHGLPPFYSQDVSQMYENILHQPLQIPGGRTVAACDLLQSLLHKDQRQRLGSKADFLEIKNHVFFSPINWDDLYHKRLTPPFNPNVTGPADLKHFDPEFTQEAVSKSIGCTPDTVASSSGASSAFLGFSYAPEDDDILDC

[5] = biological target: T2, Serine/threonine-protein kinase Sgk2 (Homo sapiens); conditions: at 1 µM
[6] = biological target: T3, Serine/threonine-protein kinase Sgk3 (Homo sapiens) (UniProt Q96BR1); conditions: at 0.1 µM
T3 sequence (whole entry): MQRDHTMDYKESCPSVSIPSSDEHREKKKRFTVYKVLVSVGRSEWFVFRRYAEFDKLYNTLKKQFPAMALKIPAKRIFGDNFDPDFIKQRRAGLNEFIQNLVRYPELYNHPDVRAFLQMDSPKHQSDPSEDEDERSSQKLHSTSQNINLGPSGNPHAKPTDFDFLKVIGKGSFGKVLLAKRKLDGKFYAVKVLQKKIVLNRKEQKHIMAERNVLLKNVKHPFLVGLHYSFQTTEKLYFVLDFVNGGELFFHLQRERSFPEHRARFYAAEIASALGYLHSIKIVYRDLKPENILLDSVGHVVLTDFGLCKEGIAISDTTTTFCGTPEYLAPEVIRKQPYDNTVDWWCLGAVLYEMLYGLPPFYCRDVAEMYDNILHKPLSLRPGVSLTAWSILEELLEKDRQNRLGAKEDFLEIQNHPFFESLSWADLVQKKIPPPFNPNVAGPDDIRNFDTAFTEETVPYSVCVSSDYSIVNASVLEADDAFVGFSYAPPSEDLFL

[7] = biological target: T3, Serine/threonine-protein kinase Sgk3 (Homo sapiens); conditions: at 1 µM
[8] = biological target: 5'-AMP-activated protein kinase catalytic subunit alpha-1 (Homo sapiens) (UniProt Q13131); conditions: at 0.1 µM
Chain of 5'-AMP-activated protein kinase catalytic subunit alpha-1 (Homo sapiens) (Q13131 whole entry, looked up): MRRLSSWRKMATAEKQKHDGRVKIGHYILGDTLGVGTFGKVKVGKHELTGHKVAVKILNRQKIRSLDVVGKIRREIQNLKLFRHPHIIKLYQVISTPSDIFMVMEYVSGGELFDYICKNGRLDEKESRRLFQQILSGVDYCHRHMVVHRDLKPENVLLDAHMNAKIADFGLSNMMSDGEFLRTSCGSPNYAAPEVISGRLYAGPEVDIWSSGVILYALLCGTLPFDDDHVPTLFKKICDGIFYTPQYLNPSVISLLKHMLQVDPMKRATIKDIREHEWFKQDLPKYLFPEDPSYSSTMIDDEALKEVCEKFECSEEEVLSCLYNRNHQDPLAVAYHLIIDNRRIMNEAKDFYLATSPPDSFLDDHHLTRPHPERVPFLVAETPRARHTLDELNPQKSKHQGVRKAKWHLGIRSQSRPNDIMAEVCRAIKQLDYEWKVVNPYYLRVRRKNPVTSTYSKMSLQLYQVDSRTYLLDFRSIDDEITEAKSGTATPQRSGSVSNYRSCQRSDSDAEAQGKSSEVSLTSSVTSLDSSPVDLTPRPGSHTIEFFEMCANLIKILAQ

[9] = biological target: 5'-AMP-activated protein kinase catalytic subunit alpha-1 (Homo sapiens) (UniProt Q13131); conditions: at 1 µM
[10] = biological target: 5'-AMP-activated protein kinase catalytic subunit alpha-2 (Homo sapiens) (UniProt P54646); conditions: at 0.1 µM
Chain of 5'-AMP-activated protein kinase catalytic subunit alpha-2 (Homo sapiens) (P54646 whole entry, looked up): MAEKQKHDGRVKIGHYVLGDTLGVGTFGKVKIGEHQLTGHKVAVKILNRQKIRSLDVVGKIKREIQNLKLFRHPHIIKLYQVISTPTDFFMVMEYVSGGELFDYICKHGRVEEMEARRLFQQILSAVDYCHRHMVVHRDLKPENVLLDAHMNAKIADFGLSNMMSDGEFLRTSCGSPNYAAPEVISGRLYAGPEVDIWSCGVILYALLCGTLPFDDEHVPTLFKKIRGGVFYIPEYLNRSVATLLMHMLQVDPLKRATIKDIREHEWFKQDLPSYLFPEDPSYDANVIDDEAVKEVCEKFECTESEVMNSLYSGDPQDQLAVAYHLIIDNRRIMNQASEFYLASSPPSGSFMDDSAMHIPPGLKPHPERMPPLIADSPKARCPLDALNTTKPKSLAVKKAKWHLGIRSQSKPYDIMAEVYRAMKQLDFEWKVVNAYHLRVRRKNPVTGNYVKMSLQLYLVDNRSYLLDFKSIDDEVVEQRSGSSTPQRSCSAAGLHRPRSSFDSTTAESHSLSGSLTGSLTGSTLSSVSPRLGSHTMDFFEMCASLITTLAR

[11] = biological target: 5'-AMP-activated protein kinase catalytic subunit alpha-2 (Homo sapiens) (UniProt P54646); conditions: at 1 µM
[12] = biological target: T4, NUAK family SNF1-like kinase 1 (Homo sapiens) (UniProt O60285); conditions: at 0.1 µM
T4 sequence (whole entry): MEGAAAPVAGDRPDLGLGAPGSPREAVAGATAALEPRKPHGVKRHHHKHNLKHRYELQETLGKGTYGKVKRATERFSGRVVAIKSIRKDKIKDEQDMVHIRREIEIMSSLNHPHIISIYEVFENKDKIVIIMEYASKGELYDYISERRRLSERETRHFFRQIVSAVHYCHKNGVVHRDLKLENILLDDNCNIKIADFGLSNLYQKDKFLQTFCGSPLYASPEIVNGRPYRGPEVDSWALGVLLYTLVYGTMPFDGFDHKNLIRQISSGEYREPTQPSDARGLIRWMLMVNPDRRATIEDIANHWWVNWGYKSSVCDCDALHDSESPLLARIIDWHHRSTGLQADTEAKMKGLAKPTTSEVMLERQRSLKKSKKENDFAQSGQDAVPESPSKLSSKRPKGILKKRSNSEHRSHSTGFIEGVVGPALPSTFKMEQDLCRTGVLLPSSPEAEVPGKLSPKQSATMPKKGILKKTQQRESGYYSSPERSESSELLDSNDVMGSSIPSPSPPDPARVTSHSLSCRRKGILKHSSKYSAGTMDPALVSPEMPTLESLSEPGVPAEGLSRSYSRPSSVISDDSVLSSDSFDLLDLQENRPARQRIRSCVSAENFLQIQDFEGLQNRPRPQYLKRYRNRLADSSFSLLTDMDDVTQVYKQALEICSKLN

[13] = biological target: T4, NUAK family SNF1-like kinase 1 (Homo sapiens); conditions: at 1 µM
[14] = biological target: T5, Serine/threonine-protein kinase BRSK1 (Homo sapiens) (UniProt Q8TDC3); conditions: at 0.1 µM
T5 sequence (whole entry): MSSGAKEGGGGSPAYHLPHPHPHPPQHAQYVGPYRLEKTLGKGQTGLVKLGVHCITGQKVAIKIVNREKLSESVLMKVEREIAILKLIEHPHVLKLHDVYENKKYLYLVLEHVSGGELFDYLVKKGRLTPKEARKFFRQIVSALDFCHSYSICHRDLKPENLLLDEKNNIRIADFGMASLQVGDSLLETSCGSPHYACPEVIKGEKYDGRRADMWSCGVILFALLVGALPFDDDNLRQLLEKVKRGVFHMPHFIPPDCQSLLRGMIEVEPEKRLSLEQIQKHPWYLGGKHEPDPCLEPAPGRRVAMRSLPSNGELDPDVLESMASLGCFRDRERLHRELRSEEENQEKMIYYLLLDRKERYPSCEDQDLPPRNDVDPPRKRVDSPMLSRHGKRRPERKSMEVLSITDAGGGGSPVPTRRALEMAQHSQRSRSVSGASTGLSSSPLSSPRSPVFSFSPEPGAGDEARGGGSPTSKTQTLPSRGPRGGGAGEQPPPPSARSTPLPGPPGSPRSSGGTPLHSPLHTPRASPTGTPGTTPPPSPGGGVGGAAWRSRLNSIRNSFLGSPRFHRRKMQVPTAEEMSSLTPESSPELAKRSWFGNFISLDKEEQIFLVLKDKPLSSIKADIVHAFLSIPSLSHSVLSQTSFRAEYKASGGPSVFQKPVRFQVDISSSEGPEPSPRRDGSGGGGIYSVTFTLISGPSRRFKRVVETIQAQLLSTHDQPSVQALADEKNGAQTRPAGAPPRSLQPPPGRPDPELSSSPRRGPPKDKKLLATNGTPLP

[15] = biological target: T5, Serine/threonine-protein kinase BRSK1 (Homo sapiens); conditions: at 1 µM
[16] = biological target: T6, Serine/threonine-protein kinase BRSK2 (Homo sapiens) (UniProt Q8IWQ3); conditions: at 0.1 µM
T6 sequence (whole entry): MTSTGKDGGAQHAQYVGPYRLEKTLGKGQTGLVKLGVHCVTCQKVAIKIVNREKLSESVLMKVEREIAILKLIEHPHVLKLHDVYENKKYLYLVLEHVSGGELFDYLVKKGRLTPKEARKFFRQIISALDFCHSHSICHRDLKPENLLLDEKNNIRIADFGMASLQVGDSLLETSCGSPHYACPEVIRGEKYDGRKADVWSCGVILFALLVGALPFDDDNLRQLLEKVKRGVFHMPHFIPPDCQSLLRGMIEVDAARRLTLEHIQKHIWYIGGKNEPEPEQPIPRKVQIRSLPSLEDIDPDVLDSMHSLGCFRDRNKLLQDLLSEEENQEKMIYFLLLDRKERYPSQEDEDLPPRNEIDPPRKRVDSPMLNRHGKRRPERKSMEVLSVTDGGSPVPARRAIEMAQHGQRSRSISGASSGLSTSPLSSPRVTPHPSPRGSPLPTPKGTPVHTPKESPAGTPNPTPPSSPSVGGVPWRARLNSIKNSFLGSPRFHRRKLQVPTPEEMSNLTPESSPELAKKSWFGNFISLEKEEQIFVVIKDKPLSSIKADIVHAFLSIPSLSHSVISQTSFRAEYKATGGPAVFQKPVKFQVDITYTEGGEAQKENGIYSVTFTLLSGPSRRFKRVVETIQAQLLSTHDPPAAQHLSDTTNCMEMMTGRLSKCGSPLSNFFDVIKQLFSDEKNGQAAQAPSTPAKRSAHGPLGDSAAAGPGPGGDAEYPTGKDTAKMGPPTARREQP

[17] = biological target: T6, Serine/threonine-protein kinase BRSK2 (Homo sapiens); conditions: at 1 µM
[18] = biological target: Calcium/calmodulin-dependent protein kinase type 1D (Homo sapiens) (UniProt Q8IU85); conditions: at 0.1 µM
Chain of Calcium/calmodulin-dependent protein kinase type 1D (Homo sapiens) (Q8IU85 whole entry, looked up): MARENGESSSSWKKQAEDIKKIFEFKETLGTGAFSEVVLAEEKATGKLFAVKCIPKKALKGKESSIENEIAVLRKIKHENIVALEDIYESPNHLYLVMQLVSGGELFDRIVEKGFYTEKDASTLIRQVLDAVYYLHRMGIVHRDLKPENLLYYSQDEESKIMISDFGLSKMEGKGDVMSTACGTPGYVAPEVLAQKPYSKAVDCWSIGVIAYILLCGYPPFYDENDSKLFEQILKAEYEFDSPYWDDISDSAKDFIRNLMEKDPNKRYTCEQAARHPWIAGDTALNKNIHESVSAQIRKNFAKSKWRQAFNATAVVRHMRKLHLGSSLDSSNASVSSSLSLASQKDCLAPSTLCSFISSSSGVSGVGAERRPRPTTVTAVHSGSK

[19] = biological target: Calcium/calmodulin-dependent protein kinase type 1D (Homo sapiens) (UniProt Q8IU85); conditions: at 1 µM
[20] = biological target: Calcium/calmodulin-dependent protein kinase type II subunit alpha (Homo sapiens) (UniProt Q9UQM7); conditions: at 0.1 µM;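 also: reported values are averages (mean inhibition of CAMK2A)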
Chain of Calcium/calmodulin-dependent protein kinase type II subunit alpha (Homo sapiens) (Q9UQM7 whole entry): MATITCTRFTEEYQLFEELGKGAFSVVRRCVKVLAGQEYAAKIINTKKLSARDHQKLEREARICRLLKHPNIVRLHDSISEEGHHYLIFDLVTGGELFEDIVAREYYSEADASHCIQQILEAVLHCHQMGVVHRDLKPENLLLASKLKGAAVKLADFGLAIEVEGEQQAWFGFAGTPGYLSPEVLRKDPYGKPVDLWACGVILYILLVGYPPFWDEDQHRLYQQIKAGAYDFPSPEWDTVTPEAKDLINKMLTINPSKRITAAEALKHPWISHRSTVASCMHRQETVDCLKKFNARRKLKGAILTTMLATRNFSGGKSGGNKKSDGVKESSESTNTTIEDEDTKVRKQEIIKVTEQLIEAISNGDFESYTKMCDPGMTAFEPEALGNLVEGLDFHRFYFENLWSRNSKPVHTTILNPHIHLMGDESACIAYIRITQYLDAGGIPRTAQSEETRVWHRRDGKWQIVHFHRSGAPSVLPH

Chain of Ribosomal protein S6 kinase alpha-6 (Homo sapiens) (Q9UK32 whole entry): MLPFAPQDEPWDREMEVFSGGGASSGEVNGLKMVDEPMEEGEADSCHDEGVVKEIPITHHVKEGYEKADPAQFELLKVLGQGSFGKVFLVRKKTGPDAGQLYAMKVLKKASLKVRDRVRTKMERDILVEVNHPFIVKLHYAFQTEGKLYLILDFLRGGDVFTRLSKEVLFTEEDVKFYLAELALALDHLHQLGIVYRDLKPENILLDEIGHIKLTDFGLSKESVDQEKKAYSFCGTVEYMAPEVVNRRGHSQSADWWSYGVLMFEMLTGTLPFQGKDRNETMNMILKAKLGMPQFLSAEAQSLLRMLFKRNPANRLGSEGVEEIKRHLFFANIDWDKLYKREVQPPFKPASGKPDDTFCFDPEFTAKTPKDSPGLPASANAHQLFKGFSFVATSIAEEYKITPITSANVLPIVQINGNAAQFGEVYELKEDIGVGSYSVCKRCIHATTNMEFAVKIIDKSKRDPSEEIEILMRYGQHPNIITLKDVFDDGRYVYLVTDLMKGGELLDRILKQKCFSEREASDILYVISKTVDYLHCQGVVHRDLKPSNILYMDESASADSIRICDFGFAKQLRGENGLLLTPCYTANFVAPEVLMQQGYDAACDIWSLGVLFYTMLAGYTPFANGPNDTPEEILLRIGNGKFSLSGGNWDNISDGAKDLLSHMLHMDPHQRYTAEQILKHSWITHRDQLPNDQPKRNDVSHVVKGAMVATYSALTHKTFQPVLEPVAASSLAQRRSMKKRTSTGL

Structure (SMILES)	inhibition [1]	inhibition [2]	inhibition [3]	inhibition [4]	inhibition [5]	inhibition [6]	inhibition [7]	inhibition [8]	inhibition [9]	inhibition [10]	inhibition [11]	inhibition [12]	inhibition [13]	inhibition [14]	inhibition [15]	inhibition [16]	inhibition [17]	inhibition [18]	inhibition [19]	inhibition [20]
NS(=O)(=O)c1ccc(Nc2cc(-c3cccc(O)c3)n[nH]2)cc1	4.67%	6.76%	4.48%	2.52%	1.36%	6.64%	2.75%	5.36%	11.1%	5.11%	9.57%	5.05%	13.9%	3.55%	4.52%	3.59%	7.4%	1.05%	0.76%	4.18%
COC(=O)Nc1nc2cc(Oc3ccc(NC(=O)Nc4cccc(Br)c4)cc3)ccc2[nH]1	1.35%	4.42%	6.16%	2.07%	3.07%	2.77%	3.45%	2.86%	2.58%	0.56%	4.23%	3.02%	2.47%	-0.15%	0.86%	2%	0.84%	1.16%	0.29%	3.25%
Cc1cc(O)cc(C)c1/C=C/c1cncc(C(=O)N(C)C)c1	1.77%	1.71%	2.5%	-0.51%	2.83%	4.43%	0%	2.63%	1.76%	1.57%	4.38%	1.62%	8.58%	2.98%	8.54%	3.48%	6.07%	-0.81%	2.29%	3.26%
Nc1nccc(-c2c(-c3ccc(F)cc3)nn3cc(C(F)(F)F)ccc23)n1	-1.48%	1.36%	0.06%	2.28%	-4.03%	3.01%	-3.28%	-1.23%	-0.36%	0.94%	0.34%	0.16%	-3%	-0.37%	0.47%	0.15%	-0.77%	-1.67%	-2.05%	0.49%
Cc1ccc2c(-c3ccnc(Nc4cccc(C(F)(F)F)c4)n3)c(-c3ccccc3)nn2n1	2.56%	2.23%	3.64%	5.64%	-0.25%	3.07%	4.11%	0.65%	2.66%	5.96%	3.47%	4.18%	5.3%	2.22%	1.34%	1.33%	3.25%	0.64%	2.72%	2.64%
